Data from the supplement of paper PMC11732987, “Enantioselective OTUD7B fragment discovery through chemoproteomics screening and high-throughput optimisation” (Communications Chemistry, 2025).

Molecular target: COPS5 (UniProt Q92905)
Test: log2 ratio of Biotin-Ahx-Ub-VS probe labelling (fragment/DMSO); higher = less target engagement (more negative = stronger competition), active = hit call of the paper (q ≤ 0.05, log2 ratio ≤ -1)
Settings: compound concentration: 200 uM; treatment time: 3 h
Description: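 Competitive ABPP in HEK293T cell lysate. Lysates were treated with each chloroacetamide fragment at 200 µM for 3 h, then with Biotin-Ahx-Ub-VS (0.5 µM, 1 h), NeutrAvidin-enriched and analysed by diaPASEF LC-MS/MS. Protein LFQ was median-normalised; average log2 ratio is fragment/DMSO from an unpaired t-test (n=3 treated, n=44 DMSO). Hits: q ≤ 0.05, log2 ratio ≤ -1, unique peptides ≥ 2.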

COPS5, sequence (Q92905 whole entry, looked up, the tested form may be a part): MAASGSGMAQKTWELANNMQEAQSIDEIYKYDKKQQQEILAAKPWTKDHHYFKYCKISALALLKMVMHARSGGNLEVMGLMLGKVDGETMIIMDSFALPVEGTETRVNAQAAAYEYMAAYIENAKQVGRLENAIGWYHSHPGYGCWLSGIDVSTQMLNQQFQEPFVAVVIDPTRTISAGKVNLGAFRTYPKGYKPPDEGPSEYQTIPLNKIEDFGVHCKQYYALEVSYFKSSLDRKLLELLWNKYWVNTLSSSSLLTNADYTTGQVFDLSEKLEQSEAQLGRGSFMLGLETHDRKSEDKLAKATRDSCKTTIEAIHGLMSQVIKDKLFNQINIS

log2 ratio of Biotin-Ahx-Ub-VS probe labelling, inactive:
CN(C)S(=O)(=O)c1ccccc1CNC(=O)CCl 0.197
Cc1ccc(N(C(=O)CCl)C2C=CS(=O)(=O)C2)cc1 (stereo not given) -0.235
O=C(CCl)NCc1ccc(Cl)cc1 -0.152
O=C(CCl)NCC1(c2ccccc2)CC1 0.0827
O=C(CCl)NC1CCC2(CC1)OCCO2 0.176
CC(NC(=O)CCl)c1cnn(C2CC2)c1 (stereo not given) -0.244
CC1Cc2ccccc2N1C(=O)CCl (stereo not given) 0.169
O=C(CCl)N1CCC2(CCC(O)CC2)CC1 0.318
Cc1conc1C1CN(C(=O)CCl)C1 0.0369
Cc1ccc(CC(NC(=O)CCl)c2ccccn2)cc1.Cl (stereo not given) -0.0198
NC(=O)C1CCCCN1C(=O)CCl (stereo not given) 0.234
O=C(CCl)N1CCc2[nH]c3ccccc3c2C1 -0.0163
CC(c1ccccc1)N(C)C(=O)CCl (stereo not given) 0.082
CS(=O)(=O)N1CCCN(C(=O)CCl)CC1 0.193
O=C(CCl)N1CCC(c2ccn[nH]2)C1 (stereo not given) 0.121
O=C(CCl)N1CCC(C(O)c2ccc(F)cc2)CC1 (stereo not given) -0.113
Cl.O=C(CCl)N1CCC(n2nc3ccccc3n2)CC1 -0.532
O=C(CCl)NCc1ccc(N2CCOCC2)nc1 0.0899
O=C(CCl)N1CCCCC12CCOCC2 0.0647
O=C(CCl)Nc1cc2c(cc1Cl)OCCO2 0.135
Cl.O=C(CCl)N[C@H]1C[C@@H](n2cccn2)C1 -0.0476
N#Cc1cnn(-c2ccccc2)c1NC(=O)CCl -0.123
C/C(=C\CNC(=O)CCl)c1cnn(C)c1.Cl -0.0819
Cl.Cn1nc2c(c1CNC(=O)CCl)CCCC2 -0.111
Cc1cc(C2CCCN2C(=O)CCl)nn1C.Cl (stereo not given) 0.0127
Cc1ccc(N(CCC#N)C(=O)CCl)cc1C 0.127
O=C(CCl)NC1(c2ccc3c(c2)OCCO3)CCCC1 -0.172
O=C(CCl)Nc1ccc(N2CCCC2=O)cc1 0.31
CCN1C(=O)C2CN(C(=O)CCl)CCN2C1=O (stereo not given) -0.0909
O=C(CCl)N1c2ccccc2NC(=O)C12CCCC2 0.325
O=C(CCl)N1CCCC1c1ccsc1 (stereo not given) -0.0486
CC(=O)C1CCCCN1C(=O)CCl (stereo not given) -0.141
O=C(CCl)N(C1=CCCCC1)C1CC1 -0.00116
O=C(CCl)N1CCc2nc[nH]c2C1c1ccc(Cl)cc1 (stereo not given) -0.139
O=C(CN1CCN(C(=O)CCl)CC1)Nc1cccc(F)c1 0.273
CC(NC(=O)CCl)c1noc(Cc2ccccc2)n1 (stereo not given) 0.201
CCC1c2ccsc2CCN1C(=O)CCl (stereo not given) -0.188
Cc1ccccc1CN(C)C(=O)CCl 0.0682
O=C(CCl)N1CCC(O)(Cc2ccc(F)cc2)C1 (stereo not given) 0.0199
Cc1ccc(CNC(=O)CCl)nc1C.Cl 0.0421
